# Source: PubChem BioAssay (EPA / NIEHS)
# The source made the active and inactive calls. The calls were made as follows: active = hit-call score of the fitted dose curve at least 0.9, where 1 is the maximum; inactive = score below 0.9.
# Experiments:
# [1] = read-out: Interleukin-1 alpha (IL1a), IL1A (gene 3552); assay: BSK_KF3CT_IL1a: BioMAP Diversity Plus: KF3CT Assay for Interleukin-1 alpha (IL1a) Biomarker Activity (AID 2283070); conditions: primary human keratinocytes with fibroblasts; actives raise or lower the signal
# Outline: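 Human keratinocyte plus foreskin fibroblast primary co-culture, sampled 24 h after chemical dosing. IL-1a measured by ELISA; responses fitted bidirectionally against DMSO baseline (negative control), so gain or loss of signal both count.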
# [2] = read-out: TIMP metallopeptidase inhibitor 2 (TIMP2), TIMP2 (gene 7077); assay: BSK_KF3CT_TIMP2: BioMAP Diversity Plus: KF3CT Assay for TIMP metallopeptidase inhibitor 2 (TIMP2) Biomarker Activity (AID 2283071); conditions: primary human keratinocytes with fibroblasts; actives raise or lower the signal
# Outline: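 Human primary keratinocyte/foreskin fibroblast co-culture dosed with chemical and sampled at 24 h. TIMP-2 levels quantified by ELISA; bidirectional fitting against DMSO negative control as baseline.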
# [3] = read-out: Transforming growth factor beta 1 (TGFb1), TGFB1 (gene 7040); assay: BSK_KF3CT_TGFb1: BioMAP Diversity Plus: KF3CT Assay for Transforming growth factor beta 1 (TGFb1) Biomarker Activity (AID 2283072); conditions: primary human keratinocytes with fibroblasts; actives raise or lower the signal
# Outline: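 Human keratinocyte plus foreskin fibroblast primary co-culture, dosed with chemical for 24 h. TGF-b1 quantified by ELISA. Activity fitted bidirectionally against DMSO negative control as baseline.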
# [4] = read-out: C-C motif chemokine 2 (Homo sapiens) (UniProt P13500); assay: BSK_KF3CT_MCP1: BioMAP Diversity Plus: KF3CT Assay for Monocyte Chemoattractant Protein 1 (MCP1/CCL2) Biomarker Activity (AID 2283073); conditions: primary human keratinocytes with fibroblasts; actives raise or lower the signal
# Outline: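 Human keratinocyte–foreskin fibroblast co-culture; MCP-1 measured by ELISA 24 h after dosing. Bidirectional fit vs DMSO; cytotoxicity tracked by SRB total protein in parallel cultures.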
# [5] = read-out: Matrix Metallopeptidase 9 (MMP9), MMP9 (gene 4318); assay: BSK_KF3CT_MMP9: BioMAP Diversity Plus: KF3CT Assay for Matrix Metallopeptidase 9 (MMP9) Biomarker Activity (AID 2283074); conditions: primary human keratinocytes with fibroblasts; actives raise or lower the signal;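 as to AC50: MMP9 protein level quantified by ELISA in the co-culture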
# Outline: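 Keratinocyte plus foreskin fibroblast human primary skin co-culture was dosed with chemical and MMP-9 was quantified by ELISA 24 h later. Bidirectional curve fitting used DMSO as negative control and activity baseline.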
# [6] = read-out: urokinase plasminogen activator (uPA), PLAU (gene 5328); assay: BSK_KF3CT_uPA: BioMAP Diversity Plus: KF3CT Assay for urokinase plasminogen activator (uPA) Biomarker Activity (AID 2283075); conditions: primary human keratinocytes with fibroblasts; actives raise or lower the signal
# Outline: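 Human keratinocyte plus foreskin fibroblast primary co-culture exposed to chemical for 24 h. uPA levels were quantified by ELISA, and activity was fitted bidirectionally against a DMSO negative-control baseline.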
# CD40, CD40 (gene 958) [7] = assay: BSK_LPS_CD40: BioMAP Diversity Plus: LPS Assay for CD40 Biomarker Activity (AID 2283076); conditions: primary human HUVEC with PBMC; actives raise or lower the signal
# Outline: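 HUVEC plus PBMC co-culture stimulated with LPS; CD40 quantified by ELISA 24 h after compound dosing. Fitting was bidirectional relative to DMSO. SRB staining of parallel cultures flagged overt cytotoxicity.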
# [8] = read-out: E-selectin (Homo sapiens) (UniProt P16581); assay: BSK_LPS_Eselectin: BioMAP Diversity Plus: LPS Assay for Eselectin Biomarker Activity (AID 2283077); conditions: primary human HUVEC with PBMC; actives raise or lower the signal
# Outline: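 Human umbilical vein endothelial cells co-cultured with PBMC under LPS stimulation; cell-surface E-selectin measured by ELISA 24 h after dosing. Change in either direction versus DMSO, with SRB total-protein staining in parallel cultures for cytotoxicity.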
# [9] = BSK_LPS_SRB: Viability Assessment in the BioMAP Diversity Plus: LPS Assay (AID 2283079); conditions: primary human HUVEC with PBMC;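 also: total protein by sulforhodamine B absorbance as a cytotoxicity measure; measured one day after compound addition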
# Outline: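 Co-culture of human umbilical vein endothelial cells and PBMC, read 24 h after dosing. Total protein by 0.1% SRB staining after 10% TCA fixation, absorbance at 560 nm; bidirectional fit against DMSO.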
# [10] = read-out: Interleukin-1 alpha (IL1a), IL1A (gene 3552); assay: BSK_LPS_IL1a: BioMAP Diversity Plus: LPS Assay for Interleukin-1 alpha (IL1a) Biomarker Activity (AID 2283080); conditions: primary human HUVEC with PBMC; actives raise or lower the signal
# Outline: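 Human umbilical vein endothelial cells co-cultured with PBMC and stimulated with LPS; IL-1a measured by ELISA 24 h after dosing. Bidirectional fitting against DMSO; cytotoxicity checked by SRB staining in parallel cultures.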
# [11] = read-out: Monocyte Chemoattractant Protein-1 (MCP1), CCL2 (gene 6347); assay: BSK_LPS_MCP1: BioMAP Diversity Plus: LPS Assay for Monocyte Chemoattractant Protein-1 (MCP1) Biomarker Activity (AID 2283081); conditions: primary human HUVEC with PBMC; actives raise or lower the signal
# Outline: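 Human umbilical vein endothelial cells co-cultured with PBMC, LPS-stimulated; secreted MCP-1 measured by ELISA 24 h after compound addition. Bidirectional curve fitting against DMSO baseline; SRB total-protein staining in parallel cultures for cytotoxicity.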
# [12] = BSK_LPS_PGE2: BioMAP Diversity Plus: LPS Assay for Prostaglandin E2 (PGE2) Biomarker Activity (AID 2283082); conditions: primary human HUVEC with PBMC; actives raise or lower the signal;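 as to AC50: secreted prostaglandin E2 measured by ELISA in LPS-stimulated co-culture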
# Outline: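 HUVEC plus PBMC co-culture stimulated with LPS; secreted PGE2 quantified by ELISA 24 h after chemical dosing. Activity fitted bidirectionally against DMSO as negative control and baseline; parallel SRB total-protein staining served as cytotoxicity check.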
# [13] = read-out: Macrophage colony-stimulating factor (MCSF), CSF1 (gene 1435); assay: BSK_LPS_MCSF: BioMAP Diversity Plus: LPS Assay for Macrophage colony-stimulating factor (MCSF) Biomarker Activity (AID 2283083); conditions: primary human HUVEC with PBMC; actives raise or lower the signal
# Outline: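 HUVEC–PBMC co-culture, M-CSF measured by ELISA 24 h after chemical dosing. Fitted in both directions relative to DMSO as negative control; overt cytotoxicity assessed by SRB total-protein staining in parallel cultures.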
# [14] = read-out: Tumor necrosis factor (Homo sapiens) (UniProt P01375); assay: BSK_LPS_TNFa: BioMAP Diversity Plus: LPS Assay for Tumour Necrosis Factor alpha (TNFa) Biomarker Activity (AID 2283085); conditions: primary human HUVEC with PBMC; actives raise or lower the signal
# Outline: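 Human umbilical vein endothelial cells co-cultured with PBMC were exposed to test chemical and TNFa measured by ELISA 24 h after dosing. Bidirectional curve fitting was done relative to DMSO as negative control and baseline.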
# [15] = read-out: Vascular cell adhesion molecule 1 (VCAM1), VCAM1 (gene 7412); assay: BSK_LPS_VCAM1: BioMAP Diversity Plus: LPS Assay for Vascular cell adhesion molecule 1 (VCAM1) Biomarker Activity (AID 2283086); conditions: primary human HUVEC with PBMC; actives raise or lower the signal
# Outline: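 Human umbilical vein endothelial cells co-cultured with peripheral blood mononuclear cells under LPS stimulation were exposed to test chemical for 24 h. VCAM-1 levels were then measured by ELISA, with bidirectional curve fitting relative to DMSO as negative control and baseline.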
# CD38, CD38 (gene 952) = assay: BSK_SAg_CD38: BioMAP Diversity Plus: SAg Assay for CD38 Biomarker Activity (AID 2283087); conditions: primary human HUVEC with PBMC; actives raise or lower the signal
# Outline: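 Fluorescence ELISA of cell-surface CD38 served as the read-out, with either increase or decrease fitted against DMSO controls. Cells were a human umbilical vein endothelium plus PBMC co-culture under SEB/TSST-1 stimulation, measured 24 h after dosing.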
# CD40, CD40 (gene 958) [16] = assay: BSK_SAg_CD40: BioMAP Diversity Plus: SAg Assay for CD40 Biomarker Activity (AID 2283088); conditions: primary human HUVEC with PBMC; actives raise or lower the signal
# Outline: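 HUVEC plus PBMC co-culture, superantigen-activated, with CD40 read by ELISA 24 h after dosing. Curves fitted in both directions against DMSO. Overt cytotoxicity checked by parallel SRB total-protein staining.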
# CD69, CD69 (gene 969) = assay: BSK_SAg_CD69: BioMAP Diversity Plus: SAg Assay for CD69 Biomarker Activity (AID 2283089); conditions: primary human HUVEC with PBMC; actives raise or lower the signal
# Outline: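 ELISA, fluorescence read-out: CD69 on human umbilical vein endothelial cell + PBMC co-culture, 24 h post-dosing. Gain or loss of signal fitted bidirectionally against DMSO baseline.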
# E-selectin (Homo sapiens), sequence (P16581 whole entry, looked up): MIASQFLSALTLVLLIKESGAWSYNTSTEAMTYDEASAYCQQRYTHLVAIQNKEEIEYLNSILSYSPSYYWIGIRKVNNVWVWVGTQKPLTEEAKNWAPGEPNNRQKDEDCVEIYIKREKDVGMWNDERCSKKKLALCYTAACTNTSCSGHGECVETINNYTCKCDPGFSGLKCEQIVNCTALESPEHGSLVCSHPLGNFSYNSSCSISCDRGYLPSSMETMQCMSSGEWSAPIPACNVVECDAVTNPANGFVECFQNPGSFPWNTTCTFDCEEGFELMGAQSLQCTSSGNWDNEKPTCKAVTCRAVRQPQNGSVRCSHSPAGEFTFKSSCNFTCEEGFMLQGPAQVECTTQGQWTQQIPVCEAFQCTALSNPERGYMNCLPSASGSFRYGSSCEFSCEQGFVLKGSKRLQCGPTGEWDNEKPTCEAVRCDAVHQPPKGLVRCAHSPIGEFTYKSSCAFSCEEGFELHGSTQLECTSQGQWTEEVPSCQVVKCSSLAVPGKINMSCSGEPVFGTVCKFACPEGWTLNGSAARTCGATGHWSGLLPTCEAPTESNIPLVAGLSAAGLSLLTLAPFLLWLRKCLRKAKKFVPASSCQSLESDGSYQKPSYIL
# Tumor necrosis factor (Homo sapiens), sequence (P01375 whole entry, looked up): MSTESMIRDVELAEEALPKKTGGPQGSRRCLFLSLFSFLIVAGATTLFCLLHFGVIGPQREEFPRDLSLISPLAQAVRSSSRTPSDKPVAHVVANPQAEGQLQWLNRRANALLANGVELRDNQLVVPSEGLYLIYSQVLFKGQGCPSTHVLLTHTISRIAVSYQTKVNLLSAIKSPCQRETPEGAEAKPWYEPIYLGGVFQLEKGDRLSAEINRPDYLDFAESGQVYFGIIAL
smiles,measurement,setting,value
OCc1c[nH]c2ccccc12,outcome,[1],inactive
same,outcome,[2],inactive
same,outcome,[3],inactive
same,outcome,[4],inactive
same,AC50,[5],20 µM (active)
same,outcome,[6],inactive
same,outcome,"CD40, CD40 (gene 958) [7]",inactive
same,outcome,[8],inactive
same,outcome,[9],inactive
same,outcome,[10],inactive
same,outcome,[11],inactive
same,outcome,[12],inactive
same,AC50,[13],3.97 µM (active)
same,outcome,[14],inactive
same,outcome,[15],inactive
same,outcome,"CD38, CD38 (gene 952)",inactive
same,AC50,"CD40, CD40 (gene 958) [16]",20 µM (active)
same,outcome,"CD69, CD69 (gene 969)",inactive
NC(=O)N(O)[C@@H]1COc2cc(OCc3ccccc3)ccc21,outcome,[1],inactive
same,outcome,[2],inactive
same,outcome,[3],inactive
same,outcome,[4],inactive
same,outcome,[5],inactive
same,outcome,[6],inactive
same,outcome,"CD40, CD40 (gene 958) [7]",inactive
same,outcome,[8],inactive
same,outcome,[9],inactive
same,outcome,[10],inactive
same,outcome,[11],inactive
same,AC50,[12],3.45 µM (active)
same,outcome,[13],inactive
same,outcome,[14],inactive
same,outcome,[15],inactive
same,outcome,"CD38, CD38 (gene 952)",inactive
same,outcome,"CD40, CD40 (gene 958) [16]",inactive
same,outcome,"CD69, CD69 (gene 969)",inactive
